# About 210 (19%) of roughly 1,100 compounds were called active. Only a sample is shown. Entries with a potency or affinity are not part of this list. Unmarked numbers belong to inactive results. No rule for the calls is given here.
# Experiment: cell viability loss from selected hits – cytotoxicity control for SV40 T antigen inhibitor project, dose response (AID 2102);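 also: cells exposed to compounds for 72 hours; 100% = mean of untreated cell control wells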
# Conditions: Host cell viability cytotoxicity counter-screen; series mostly up to 50 µM; viability: at the top concentration
Structure (SMILES),viability [%],outcome
CN(C)c1ccc(NC(=O)c2cccc(N3C(=O)CCC3=O)c2)cc1,106,
O=C(O)[C@H]1CCCC[C@H]1C(=O)Nc1ccc(Nc2ccccc2)cc1,107,
CCOc1ccc(-c2nc(=S)[nH][nH]2)cc1,98.2,
COc1ccc(/C=N/NC(=O)c2cc(O)c(O)c(O)c2)cc1Cn1cc([N+](=O)[O-])cn1,92,
C=CCNC(=S)Nc1ccc(N(C)C)cc1,97.9,
CCc1cc(C(=O)N/N=C/c2ccc(O)cc2)c2ccccc2n1,113,
COc1cc(/C=N/NC(=O)c2ccc(Cn3cc([N+](=O)[O-])cn3)o2)cc(Br)c1O,96.9,
COc1cc(/C=N/NC2=NCCCCC2)ccc1O,107,
ClC(Cl)(c1nnnn1-c1ccccc1)c1nnnn1-c1ccccc1,90.6,
Oc1ccc(C2CNCCc3c2cc(O)c(O)c3Cl)cc1 (configuration not stated),95.4,
S=c1[nH]nc(-c2n[nH]c3c2CCC3)n1/N=C/C=C/c1ccco1,92.4,
COc1cc(/C=N/NC(=O)CCn2nnc3ccccc32)ccc1O,98,
CC(C)C(=O)Nc1ccc(O)c(-c2csc(N)n2)c1,104,
Cc1cc2cc3c(N)[nH]nc3nc2cc1C,104,
O=S(=O)(c1ccc(NC(=S)N/N=C/c2ccc(O)c(O)c2)cc1)N1CCOCC1,95,
CN(C)C(=S)Nc1ccc(N2CCOCC2)cc1,101,
Oc1ccc(NC(=S)Nc2ccccc2)cc1,,inactive
O=C1/C(=C/C=C/c2ccco2)SC(=S)N1NS(=O)(=O)c1ccccc1,110,
O=C(CN1C(=O)/C(=C/c2ccco2)SC1=S)Nc1ccc(O)c(C(=O)O)c1,105,
CCCCCCNC(=O)N[C@H](C(=O)NCCC[C@H]1CN2C(=NC[C@H]2C)N1CCC(c1ccccc1)c1ccccc1)C(C)O (some centres not stated),94.3,
COc1ccc(/C=N/Nc2nc(N3CCCC3)nc(N3CCCC3)n2)cc1O,113,
Cc1nn(-c2ccccc2)c2[nH]c(=O)c(CNc3ccc(N4CCOCC4)cc3)cc12,88.7,
COc1cccc(C=Nc2ccc(N3CCOCC3)cc2)c1O,108,
COc1cc(CNc2ccc3c(c2)OCCO3)ccc1OCC(N)=O,91.7,

Structure (SMILES),viability [%],outcome
Cc1cc(C)nc(SSc2nc(C)cc(C)n2)n1,92.6,
CN1C=CC=C/C1=C(\C#N)c1nc2ccccc2[nH]1,129,
O=Cc1cccn1-c1ccc(O)cc1,101,
Cc1ccc(NC(=O)CN2C(=O)N/C(=C/c3cccn3-c3ccc(C(=O)O)cc3)C2=O)cc1,125,
O=C(O)C1Nc2c(O)cc(Cl)c([N+](=O)[O-])c2C2C=CCC12 (configuration not stated),112,
CN(C)c1ccc(NC(=O)CSc2nc3c(c(=O)[nH]2)CCCC3)cc1,89.6,
O=C1C(=Cc2ccc(Br)o2)C(=O)c2ccccc21,107,
Cc1ccc(C2=NOC(=O)/C2=C\c2ccc(C)o2)cc1,95.6,
O=C1ON=C(c2ccccc2)/C1=C\c1ccco1,99.4,
CC1=NOC(=O)/C1=C\c1ccc(-c2ccc(Cl)c(C(=O)O)c2)o1,98.5,
Nc1nc[nH]c(=O)c1N=Cc1ccccc1,104,
O=C(c1ccco1)N1CCCC(Nc2ccc3c(c2)OCCO3)C1 (configuration not stated),88.8,
c1cncc(CNc2ccc3c(c2)OCO3)c1,101,
O=C(c1ccc2ccccc2c1)N1CCN(c2ccc(O)cc2)CC1,92.7,
N#C/C(=C\c1ccc(O)c(O)c1)C(=O)c1ccc(O)c(O)c1,99.4,
CCOC(=O)c1ccc2c(c1)C1C=CCC1C(C(=O)O)N2 (configuration not stated),108,
Oc1ccc(/C=N/NC(=S)NCC2CCCO2)cc1 (configuration not stated),91,
COc1ccc(-c2nc(O)c3cnccn23)cc1,100,
CCN(CC)c1ccc(NC(=O)c2ccco2)cc1,100,
CCN(CC)c1ccc(NC(=O)c2ccccc2F)cc1,85.1,
CC(=O)Nc1ccc(OC(=O)C(CCS(C)(=O)=O)N2C(=O)c3ccccc3C2=O)cc1 (configuration not stated),103,
O=C(O)/C=C/c1ccc(O)c(O)c1,104,
Oc1cc(O)cc(/C=C/c2ccc(O)c(O)c2)c1,105,
COc1cc(/C=N/NC(=O)C(C)n2nnc3ccccc32)ccc1O (configuration not stated),102,

Structure (SMILES),viability [%],outcome
O=C(N/N=C/c1ccc(OC(=O)c2ccco2)cc1)c1ccc[n+]([O-])c1,107,
Oc1ccc(O)c(-c2cnns2)c1,100,
O=C1CC(c2ccc(O)c(O)c2)Oc2c1ccc(O)c2O (configuration not stated),104,
CC1=C(C)CS(=O)N(S(=O)(=O)c2ccc(Cl)cc2)C1 (configuration not stated),103,
COc1cc(/C=N/Nc2nc3ccccc3[nH]c2=O)ccc1O,111,
COc1cc(-c2nnc(SCc3cc(=O)oc4cc(O)c(O)cc34)o2)cc(OC)c1OC,82.7,
COc1cccc(-n2c(=O)c3ccccc3n3c(=S)[nH]nc23)c1,84.8,
CCN(CC)CCN1C(=O)C(=O)/C(=C(/O)c2ccc(C)cc2)C1c1cccnc1 (configuration not stated),121,
CN=C1S/C(=C\c2ccc(O)c(OC)c2)C(=O)N1C,98.9,
Cc1occc1C(=O)N/N=C/C=C/c1ccc(N(C)C)cc1,91.2,
COc1cc(/C=C2/C(=O)NN(c3ccc(Cl)c(Cl)c3)C2=O)cc([N+](=O)[O-])c1O,98,
Cc1ccc(/C=N\NC(=O)COc2ccc(C)cc2[N+](=O)[O-])cc1,88.8,
CC(=O)CC1OC(=O)C(Br)=C1NCc1ccccc1 (configuration not stated),98.4,
O=c1[nH]sc2ccccc12,101,
CN(C)c1ccc(NC(=S)NCC2CCCO2)cc1 (configuration not stated),95,
Cc1[nH]c2ccccc2c1-c1csc(NC(=O)CSCC(=O)O)n1,113,
O=C1COc2ccc(N3C(=O)C=CC3=O)cc2N1,126,
COc1cc(/C=C2\C(=N)N3N=C(S(C)(=O)=O)SC3=NC2=O)ccc1OS(=O)(=O)c1ccc(C)cc1,98.1,
Cc1cc(-c2n[nH]c(=S)n2/N=C/c2c[nH]c3ccccc23)n[nH]1,92.8,
Cc1ccc2cc3c(N)[nH]nc3nc2c1,104,
COC(=O)CSc1nnc(CNc2ccc(OC)cc2)n1C,101,
C=CS(=O)c1sc(Cl)c(N2CCOCC2)c1[N+](=O)[O-] (configuration not stated),102,
Cc1ccc2oc(=O)c(/C=C(\O)CC(C)C)nc2c1,115,
Nc1ccc(Nc2nc3ccccc3[nH]2)cc1,104,

Structure (SMILES),viability [%],outcome
CCOC(=O)C1=C(C)N(c2ccccc2)C(=O)/C1=C\c1ccc(O)c(OC)c1,83,
COc1ccc(NC2CCCN(C(=O)c3c(C)noc3C)C2)cc1 (configuration not stated),110,
Oc1ccc(/C=N/Nc2ccc(Cl)nn2)cc1O,82.1,
COc1cc(/C=N/Nc2ccccn2)ccc1O,81.3,
C=CCNC(=S)NNC(=O)c1cc(O)ccc1O,107,
CCOc1cc(C(c2c(O)nc(SC)[nH]c2=O)c2c(O)nc(SC)[nH]c2=O)ccc1O,116,
CCOc1ccc(NCc2nnc(SCC(=O)Nc3cc(C)on3)n2-c2ccc(OC)cc2)cc1,84.5,
Cc1ccc(CNc2ccc(N3CCOCC3)cc2)cc1,98.8,
COc1ccc(CNc2ccc(N3CCOCC3)cc2)cc1,93.2,
CC(=O)N1CCN(c2ccc(NCc3ccc(C)s3)cc2)CC1,86.7,
Cc1cc(C)n(CCc2nc(-c3ccco3)cs2)n1,85.3,
Nc1ccc(-c2nc3c(Cl)c(N)ccc3[nH]2)cc1,126,
Nc1ccc2nc(CCCCCCc3nc4ccc(N)cc4[nH]3)[nH]c2c1,111,
O=C1NC(=NCc2ccccc2)S/C1=C/c1ccc(O)cc1,89.2,
CC(C)C(C(=O)O)N1C(=O)/C(=C/C=C/c2ccco2)SC1=S (configuration not stated),123,
C/C(=N/NC(=O)CSc1nc2ccccc2n1C)c1ccc(O)cc1,92.7,
COc1ccc(NC2CCCN(C(=O)CCCn3cncn3)C2)cc1 (configuration not stated),112,
O=C1NC(=O)/C(=C/c2ccc(O)cc2)S1,101,
O=C(O)Cc1c[nH]c2cccc(O)c12,92.2,
O=C(CCc1ccc(O)c(O)c1)N/N=C/c1cc2c(cc1[N+](=O)[O-])OCO2,91.3,
COc1ccc(CC(=O)N/N=C(\C)CC(=O)Nc2ccc(N(C)C)cc2)cc1OC,126,
COc1ccc(/C=N/NC(=O)CCc2n[nH]c(=O)[nH]c2=O)cc1O,105,
COc1cc(/C=C2\C(=O)NN(c3ccccc3)C2=O)ccc1OCC(N)=O,104,
Cc1nnc(Nc2ccc(O)cc2)[nH]c1=O,110,

Structure (SMILES),viability [%],outcome
O=S1(=O)N=C(Nc2ccc(O)cc2)c2ccccc21,115,
CCOc1cc(/C=N/NC(=O)CCc2n[nH]c(=O)[nH]c2=O)ccc1O,99.8,
C=CCn1c(SCC(=O)c2ccc(O)c(O)c2)nnc1-c1cccnc1,121,
CCOC(=O)CNc1c(-c2ccc(O)cc2)nc2ccccn12,90.2,
O=C(Nc1cccc(N2C(=O)C=CC2=O)c1)c1cccs1,110,
COc1cc(/C=N/N=C(\N)c2nonc2N)ccc1O,115,
COc1cc(C=C2C(=O)c3ccccc3C2=O)ccc1O,121,
COc1cc(-c2cc(=O)c3c(O)c(OC)c(OC)c(O)c3o2)ccc1O,97.4,
O=C(CC(=O)N/N=C/c1ccc(O)cc1)N/N=C/c1ccc(O)cc1,98.6,
O=C(N/N=C/c1ccc(O)c(O)c1)N/N=C/c1ccc(O)c(O)c1,98.8,
Oc1ccc(Nc2nc(Cl)nc(NCc3ccco3)n2)cc1,97.5,
CCOc1cc(-c2ccc(N)c(OCC)c2)ccc1N,84.3,
Nc1cc(C(=O)O)ccc1Nc1ccccc1,88,
Oc1ccc(-c2cn3c(n2)SCC3)cc1O,101,
COc1cc(/C=C/C(=O)OCC(=O)Nc2ccc(S(N)(=O)=O)cc2)ccc1O,107,
Nc1ccc2nc(CCCO)[nH]c2c1,125,
COc1cc(/C=N/NC(=O)c2cccc([N+](=O)[O-])c2)ccc1O,120,
COc1cc(C=C(C(C)=O)C(C)=O)ccc1O,103,
O=c1ccc2cc(O)c(O)cc2o1,96.9,
O=C(Nc1ccc(O)cc1)/C(=C\c1ccncc1)NC(=O)c1ccccc1,110,
Cc1nnc(N/N=C/c2c(O)n(-c3cccc(C(F)(F)F)c3)c(=O)c3ccccc23)[nH]c1=O,89.5,
